Assay results as given in PubChem BioAssay (NCI).
Compounds without any hit were thinned out: in the full panel of roughly 83,000, 20% have a hit.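 Method: cells in 96-well plates; compound added at one concentration; 48 h incubation; percent growth measured; values under 10 scored active.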 Values without a mark were called inactive. Active and inactive are the calls of the source.

Tests used:
Test in all cases: NCI-60 one-dose screen, 48 h (100 = growth as untreated, 0 = no growth, -100 = all killed)
Settings in all cases: 10 µM
NCI-H23 lung = system: NCI-H23 lung
NCI-H226 lung = system: NCI-H226 lung
HOP-62 NSCLC = system: HOP-62 NSCLC
NCI-H460 lung = system: NCI-H460 lung
HOP-92 NSCLC = system: HOP-92 NSCLC
NCI-H522 lung = system: NCI-H522 lung
A549/ATCC NSCLC = system: A549/ATCC NSCLC
786-0 renal = system: 786-0 renal
COLO 205 colon = system: COLO 205 colon

Structure (SMILES) | growth (NCI-H23 lung) | growth (NCI-H226 lung) | growth (HOP-62 NSCLC) | growth (NCI-H460 lung) | growth (HOP-92 NSCLC) | growth (NCI-H522 lung) | growth (A549/ATCC NSCLC) | growth (786-0 renal) | growth (COLO 205 colon)
CC(C1=C(CN(C(=O)Cc2cn(-c3ccccc3)nc2-c2ccc(Cl)cc2)C(C)C)Cc2ccccc21)c1ccccn1 (configuration not stated) | 55.3% | 69.9% | 92.7% | 53.1% | 62.2% | 44.2% | 61% | 68.2% | 66.7%
COc1cc2c(cc1OC)C(C(CCCCCC(CCC(C)C)C1NCCc3cc(OC)c(OC)cc31)CCC(C)C)NCC2 (configuration not stated) | -87.4% (active) | -75.6% (active) | -96.7% (active) | -80.3% (active) | -90.4% (active) | -95.4% (active) | -92.9% (active) | -97.8% (active) | -94.5% (active)
O=C1OC(C(Cl)(Cl)Cl)OC1C(Cl)(Cl)Cl (configuration not stated) | 102% | 110% | 121% | 108% | 105% | 96.4% | 95.6% | 114% | 107%
CCOC(=O)c1cc(C(=O)c2ccc(OC)c(OC)c2)n2ccncc12 | 97.4% | 101% | 106% | 106% | 94.9% | 74% | 99.3% | 106% | 115%
CCN1CCN(CCC(=O)Nc2cccc(-n3cc(-c4ccncc4)c(-c4ccc(Cl)c(OC)c4)n3)c2)CC1 | 32.2% | 65% | 37.7% | 6.94% (active) | 6.07% (active) | -23.2% (active) | 8.56% (active) | -47.6% (active) | -69.3% (active)
C#CCOc1c(OC)cc(C(=O)/C(C)=C/c2cccc(N=[N+]=[N-])c2)cc1OC | 36.4% | 68.9% | 36% | 16.7% | 63.1% | -48.6% (active) | 18.8% | 23.7% | -31.8% (active)
CCN(CC)CC(=O)N(CC)c1ccc(C)c(Cl)c1 | 103% | 99.8% | 91% | 104% | 90.1% | 83.8% | 86.3% | 98.4% | 101%
COc1ccc(-c2nc(-c3nc4ccc(C)cc4[nH]3)cc3c2[nH]c2ccccc23)cc1 | 39% | 63.9% | 55.3% | 32.8% | 33% | 14.7% | 28% | 69.9% | 46.9%
CCOS(=O)(=O)c1c(C(C)C)cc(C(C)C)cc1C(C)C | 98.4% | 99.5% | 98.9% | 103% | 99.1% | 100% | 102% | 105% | 104%
CNC(=O)c1cn2c3c(c(N4CCN(C)CC4)c(F)cc3c1=O)OC[C@@H]2C | 96.3% | 93% | 94.5% | 103% | 98.5% | 90.4% | 95.7% | 96.2% | 110%
CNC(=O)c1cc(Oc2ccc3c(c2)sc2nc(-c4ccc(NC(=O)Nc5ccc(Cl)c(C(F)(F)F)c5)cc4)cn23)ccn1 | 84.7% | 101% | 79.1% | 92.5% | 88.6% | 59% | 79.8% | 72.6% | 89.6%
COc1ccc(-c2onc(N)c2-c2cc(OC)c3c(c2)OCO3)cc1 | 44% | 77% | 29.4% | 14.9% | 63.9% | 9.81% (active) | 32.2% | 47.2% | 12.4%
CCCCN(CCCC)C(=O)[C@H](CC)[C@@H]1CC[C@@H](C)[C@@H]([C@H](C)[C@@H](O)[C@@H](C)C(=O)[C@H](CC)C2O[C@]3(C=CC(=O)[C@]4(CC[C@@](C)([C@H]5CC[C@](O)(CC)[C@H](C)O5)O4)O3)[C@H](C)C[C@@H]2C)O1 (some centres not stated) | 25.8% | 15.3% | 42.1% | 19.7% | -6.89% (active) | 13.2% | 30.3% | 47.7% | 21.3%
COc1ccc(-c2n[nH]nc2-c2cc(OC)c3c(c2OC)OCO3)cc1 | 45.6% | 75% | 36.1% | 11.4% | 8.78% (active) | -12.8% (active) | 33.3% | 65.6% | 12.9%
CC(C)(C)OC(=O)N1CCc2c(sc3ncnc(N/N=C/c4cccc(Br)c4)c23)C1 | 55.3% | 67.3% | 45.1% | 20.9% | 75.6% | 34.2% | 45.7% | 50.7% | 13.1%
COc1cc(C2CC(c3ccccc3)=NN2C(C)=O)cc(OC)c1OC (configuration not stated) | 64.1% | 82.1% | 68.2% | 15.5% | 76.1% | 7.46% (active) | 54.7% | 62.2% | 35.3%
O=C(Cn1cc(CO)nn1)Nc1nc2ccccc2s1 | 101% | 103% | 101% | 106% | 106% | 93.7% | 97.2% | 103% | 111%
Cc1cc(SC#N)cc(C(C)(C)C)c1O | 93.1% | 102% | 100% | 104% | 81.7% | 68.1% | 81.9% | 101% | 101%
Cc1ccc(C)c(COc2cc(NC(=O)c3ccc4c(c3)OCO4)ccc2N(C)S(C)(=O)=O)c1 | 9.96% (active) | 37% | 16.1% | -9.36% (active) | 23.1% | -15.9% (active) | 21.9% | 6.5% (active) | -68.3% (active)
CN(C)CCCSc1ccccc1NC1=C(Cl)C(=O)C(Nc2ccccc2SCCCN(C)C)=C(Cl)C1=O | -43.4% (active) | 93.5% | 118% | 103% | 79% | -78.2% (active) | 101% | 42.9% | 17.9%
COc1ccc(-c2cc(-c3ccc(Cl)cc3)nc(SCCCC(=O)NO)n2)cc1OC | -8.91% (active) | -5.3% (active) | 2.14% (active) | -17.7% (active) | -0.324% (active) | -5.35% (active) | 8.3% (active) | 4.57% (active) | 6.86% (active)
C1CN(CC2CCC(CN3CCOCC3)O2)CCO1 (configuration not stated) | 98.6% | 107% | 95.1% | 110% | 120% | 66.2% | 96.9% | 99.7% | 60.8%
CCN(CC)CCOc1cccc2c1C(=O)c1cccc(OCCN(CC)CC)c1C2=O | 42.2% | 36.6% | 37% | 13.9% | 36.5% | 42.8% | 17.5% | 38.6% | 6.57% (active)
Oc1ccc(-c2[nH]c3ccccc3c2-c2nc3ccccc3o2)cc1 | 77.8% | 78.5% | 67.9% | 86.6% | 67.8% | 60.9% | 58% | 75% | 59.1%
C/C=C/CSC(C)(C)C(=O)NC | 102% | 100% | 89.7% | 104% | 104% | 86% | 88.7% | 108% | 119%
CC(=O)C1CCC2C3CC=C4CC(SC(=N)N)CCC4(C)C3CCC12C (configuration not stated) | 61.8% | 56.6% | 82.5% | 16.7% | 30.2% | 61.5% | 47.5% | 48% | -100% (active)
COc1cc(Cc2cc(-c3ccccc3)n[nH]c2=O)cc(OC)c1OC | 65.5% | 68.5% | 73% | 44.5% | 35.8% | 52.9% | 53.5% | 74.3% | 56.3%
CS(=O)(=O)c1nccc(-c2c(-c3ccc(OCCc4ccccc4)cc3)nc3sccn23)n1 | 91.8% | 44.8% | 104% | 101% | 75.8% | 94% | 101% | 99.3% | 115%
